According to PubChem BioAssay (NCI):
Compounds without any hit were thinned out: in the full panel of roughly 83,000, 20% have a hit.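 For each line, cells grew in 96-well plates with the test compound present at a single concentration for 48 hours.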 Unmarked numbers belong to inactive results. Calls of active or inactive are those of the source.

The molecules below were run on SR leukemia (assay: NCI-60 one-dose screen, 48 h (100 = growth as untreated, 0 = no growth, -100 = all killed)). Settings: 10 µM unless noted.
Experimental: Growth inhibition of the SR human tumor cell line is measured as a screen for anti-cancer activity. Cells are grown in 96 well plates and exposed to the test compound for 48 hours. Compounds are tested at a single concentration, which is 10^-5 M for most compounds. The reported endpoint is percent growth (GI% or GIPRCNT), where numbers from 0 - 100% represent growth inhibition, and numbers from -100% - 0 represent cell death. For example, a value of 40 represents 60% growth inhibition. A value of 0 means no net growth occurred over the course of the experiment. A value of -40 indicates 40% of cells at the beginning of the experiment died by the end of the experiment. A value of -100 means all cells are dead at the end of the experiment.
NCI-60 Human Tumor Cell Lines Screen was performed using the standard one-dose NCI protocol, which is described in more detail at https://dtp.cancer.gov/discovery_development/nci-60/default.htm.
Compounds with GIPRCNT values below 10 were considered active. Activity score was based on GIPRCNT using the following formula: […]
Score is 0 for GIPRCNT values of 100 or above, 50 for GIPRCNT values of 0, and 100 for GIPRCNT values of -100.

SMILES	growth
CC(C)[C@@]12C[C@@H](OC(=O)[C@H]3CO3)[C@@](C)(O1)[C@@H]1CC[C@@H](C)[C@H]1[C@@H]2OC(=O)/C=C/c1ccccc1	69.4%
CC1CCCN(CCCCOc2ccc(-c3ccc(C#N)cc3)cc2)C1 (stereo not given)	86.8%
COc1cnc2c(c1)C(=O)c1c-2n(CCCN2CCN(C)CC2)c(=O)c2cc(Cl)ccc12	-9.29% (active)
CNCCCn1c2c(c3ccc(Cl)cc3c1=O)C(=O)c1cc(OC)cnc1-2	-33.5% (active)
CCCCCCCCCCCC1=NC(C)(C)CN1CC(C)O (stereo not given)	-61.4% (active)
COc1cc(C2CC(=O)Nc3c2cnn3C)cc(OC)c1OC (stereo not given)	103%
COc1ccc(-c2cc(-c3ccc(OC)cc3)c3sc(=O)[nH]c3n2)cc1	98.1%
CN1C(=O)N(C)C2C1NN=c1s/c(=C\c3ccsc3)c(=O)n12 (stereo not given)	20.6%
O=C(O)c1cc2cc(OCc3ccccc3)ccc2[nH]1	104%
COc1ccc(-c2nn(C(=O)NCCN(C)C)cc2-c2ccncc2)cc1Cl	20.5%
COc1ccc(C2c3cccn3-c3ccccc3N2C(C)=O)cc1 (stereo not given)	74%
CO[C@H](C(=O)[C@@H](O)[C@@H](C)O)[C@@H]1Cc2cc3cc(O[C@H]4C[C@@H](O[C@H]5C[C@@H](O)[C@H](O)C(C)O5)[C@H](O)C(C)O4)c(C)c(O)c3c(O)c2C(=O)[C@H]1O[C@H]1C[C@@H](O[C@H]2C[C@@H](O[C@H]3C[C@](C)(O)C(=O)C(C)O3)[C@@H](O)C(C)O2)[C@H](O)C(C)O1 (stereo not given in full)	8.44% (active)
CC(=O)Nc1ccc(/C=N/N2CCCCCC2)cc1	96.2%
N/C(=N\OC(=O)c1ccccc1)C(Cc1ccccc1)C(=O)NOC(=O)c1ccccc1 (stereo not given)	6.24% (active)
CC1(C)OC2OC3C(CN)OC(c4ccccc4)OC3C2O1 (stereo not given)	96.2%
COc1ccc(NC(=O)c2sc3c(=O)[nH]c(C(F)(F)F)nc3c2C)cc1	106%
COc1cccc(-c2cc(-c3cccs3)c(C#N)c(=O)[nH]2)c1	105%
N#CCCn1cnc2c(N)ncnc21	98%
O=C(NNC(=O)c1cccc(Cl)c1)c1ccccc1	85.8%
C=C1C(=O)O[C@H]2[C@H]1CC/C(COC(=O)N[C@@H](Cc1c[nH]c3ccccc13)C(=O)OC)=C\CC[C@@]1(C)O[C@@H]21	3.24% (active)

SMILES	growth
Cc1cccc(/C=N/n2c(-c3ccc(Cl)cc3)nc3c(Br)cc(Br)cc3c2=O)c1	73.1%
CC(C)=CC[C@@H]1CC2(CC=C(C)C)C(=O)C(OC3(C(=O)c4ccccc4)C(=O)C4(CC=C(C)C)C[C@@H](CC=C(C)C)C(C)(C)C(CC=C(C)C)(C4=O)C3=O)(C(=O)c3ccccc3)C(=O)C(CC=C(C)C)(C2=O)C1(C)C (stereo not given in full)	4.95% (active)
O=c1c2cc(Br)cc(Br)c2nc(-c2ccc(Cl)cc2)n1/N=C/c1cccc(F)c1	62.7%
CC(C)c1ccc(-c2cnc3nonc3n2)cc1	6.91% (active)
CCCCc1nc(Cl)c(C2CC(c3ccc(S(N)(=O)=O)cc3)=NN2c2ccc(C#N)cc2)[nH]1 (stereo not given)	80.5%
C[Si](C)(C)C(c1ccccc1)c1ccccc1	86.8%
O=C(Nc1ccc(Cl)cc1)c1cc(-c2ccc(Cl)cc2)c2sc(=O)[nH]c2n1	2% (active)
CCN(CC)Cc1cc(Nc2ccnc3ccc(OC)cc23)ccc1O	7.65% (active)
O=C(/C=C/c1ccccc1)c1c[nH]c2ccccc2c1=O	10.8%
ClCc1c(Cl)c(Cl)c(Cl)c(CCl)c1Cl	4.07% (active)
CC(C)(C)[Si](C)(C)OC1[C@@H](CNC(N)=O)O[C@@H](n2cnc3c(NC(=O)Nc4ccccc4)ncnc32)[C@H]1O[Si](C)(C)C(C)(C)C (stereo not given in full)	6.81% (active)
COc1ccc2c(c1)OC1=C(C(=O)OC1)C2c1cc(OC)c2c(c1)OCCO2 (stereo not given)	27.3%
Cc1cc(-c2ccccc2)on1	87.3%
COc1ccccc1CNCCCN1C(=O)c2ccc3c4c(ccc(c24)C1=O)C(=O)N(CCCNCCCN)C3=O	10%
Cc1csc(N/N=C/c2ccncc2)n1	96.6%
O=C1c2cccc3cccc(c23)C(=O)N1CCCCCCCCCCN1C(=O)c2cccc3cccc(c23)C1=O	96.8%
CC(=O)OC[C@H]1O[C@@H](n2c(=O)cc(N)[nH]c2=O)C(OC(C)=O)[C@@H]1OC(C)=O (stereo not given in full)	106%
CCCC(CCC)(C(N)=O)C(=O)O	111%
CCCCCCCCOC(=O)C(C)OC(=O)OCCOCCOC(=O)OC(C)C(=O)OCCCCCCCC (stereo not given)	104%
CC(C)(C)c1nn(-c2ccccc2)c2c1C(=O)CSC(c1ccc3c(c1)OCO3)N2 (stereo not given)	78.8%
